Data taken from PubChem BioAssay (NCI).
Compounds without any hit were thinned out: in the full panel of roughly 83,000, 20% have a hit.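 Growth was measured after 48 h exposure to one concentration of compound in 96-well plates. Values under 10 count as active.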 The source made the active and inactive calls.

Tests used:
Assay in all cases: NCI-60 one-dose screen, 48 h (100 = growth as untreated, 0 = no growth, -100 = all killed)
Details in all cases: 10 µM unless noted
[1] = system: HCT-15 colon
[2] = system: HT29 colon
[3] = system: SNB-75 CNS
[4] = system: SNB-19 CNS
[5] = system: U251 CNS
[6] = system: PC-3 prostate
[7] = system: SK-MEL-5 melanoma
[8] = system: UACC-62 melanoma
[9] = system: LOX IMVI melanoma
[10] = system: SK-MEL-28 melanoma
[11] = system: SK-MEL-2 melanoma
[12] = system: EKVX NSCLC
[13] = system: SN12C renal
[14] = system: UO-31 renal
[15] = system: TK-10 renal
[16] = system: ACHN renal
[17] = system: CAKI-1 renal
[18] = system: A498 renal
[19] = system: CCRF-CEM leukemia
[20] = system: MOLT-4 leukemia

Measured: growth

COc1ccc(-c2cc(-c3cc(OC)c(OC)c(OC)c3)c(C#N)c(=O)n2CCCCC(=O)NO)cc1
active: [9] 9.19%
inactive: [1] 38.4% | [2] 77.9% | [3] 25.5% | [4] 77.5% | [5] 61.3% | [6] 61% | [7] 57.7% | [8] 60.7% | [10] 76.8% | [11] 87.2% | [12] 65.5% | [13] 66.5% | [14] 37.8% | [15] 68.1% | [16] 56.1% | [17] 46.3% | [18] 76.7% | [19] 26.7% | [20] 27.2%

N#CSCC1CC(O)(c2ccccc2)CC(c2ccc(F)cc2)O1 (stereo not given)
inactive: [1] 16.5% | [4] 31.9% | [6] 25.8% | [7] 22.1% | [8] 11.4% | [10] 43.9% | [12] 34.2% | [14] 33.3% | [15] 59.7% | [18] 33.3%
active: [2] -0.0912% | [3] -25.8% | [5] -51.2% | [9] -46.8% | [11] -54.6% | [13] -61.5% | [16] 9.51% | [17] -44.9% | [19] 7.42% | [20] -0.406%

C[C@@H](CO)[C@@H]1CCC=C2CC[C@]3(C)[C@H](CC[C@@H]4[C@@]5(C)CCCNC(C)(C)[C@@H]5CC[C@]43C)[C@H]21
inactive: [3] 92.3% | [4] 88.4% | [5] 18.8% | [6] 47.1% | [7] 72.2% | [8] 80.3% | [10] 70.5% | [11] 52.1% | [12] 94.5% | [13] 67.3% | [14] 79.7% | [15] 82% | [16] 87.2% | [17] 47% | [18] 76.6% | [19] 26.2% | [20] 10.3%
active: [1] -5.42% | [2] 1.93% | [9] -52.2%

CC(C)=CCCC(C)c1ccc(C)c2c1OCN(CCCCCO)C2 (stereo not given)
inactive: [1] 94% | [2] 27.2% | [3] 85.6% | [4] 88.8% | [5] 83.8% | [6] 66.6% | [7] 91.7% | [8] 82.8% | [9] 77.6% | [10] 115% | [11] 92.7% | [12] 102% | [13] 78.6% | [14] 57% | [15] 73.7% | [16] 94.1% | [17] 78.1% | [18] 75.3% | [19] 96% | [20] 66.5%
